High-throughput results deposited in PubChem BioAssay by Broad Institute.
BL2 CD40 inh: CD40 pathway inhibition in BL2 cells; inhibition, % at 10 µM; 83,000 tested, 0.94% active; BL2 NF-kB luciferase reporter, CD40L-induced, 4 h; AID 1053188;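 active = mean inhibition of at least 50% with a set share of replicates also reaching that level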;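 note: 0% = neutral control wells and 100% = IKK inhibitor VII at 50 µM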
Active calls of the source: *; ! = not active in a repeat; [ ] = remark or other dose. Only a selection was taken, and hits are over-represented in it overall.

SMILES	BL2 CD40 inh
C[C@H](CO)N1C[C@H](C)[C@@H](CN(C)Cc2ccc(Oc3ccccc3)cc2)OCc2ccccc2-c2ccccc2C1=O	69*[25 µM]
CC1=CC(C)(C)Nc2ccc(OC(=O)c3cccnc3)cc21	13
Cc1nn(CCCC(=O)Nc2cccnc2)c(C)c1[N+](=O)[O-]	-14
C[C@H](CO)N1C[C@H](C)[C@H](CN(C)C(=O)Nc2cccc(C(F)(F)F)c2)OCc2ccccc2-c2c(n(C)c3ccccc23)C1=O	37[25 µM]
COc1ccc2c3c(n(C)c2c1)[C@H](CO)N(CC1CCCC1)CC31CN(C(=O)Nc2ccccc2)C1	7[25 µM]
O=C(Nc1nccs1)c1cc2c(s1)CCCCC2	92*
O=C(NCc1ccccc1)[C@@H]1N[C@@H]2c3cccc(=O)n3C[C@@H]2[C@H]1CO	7[25 µM]
c1ccc(-c2nc(-c3ccccn3)no2)cc1	87*
Cc1oc(CSCC2CCCO2)cc1C(=O)O (centres undefined)	7
O=C(CN1CCN(Cc2ccccc2)C1=O)NCc1cccs1	0
C[C@H]1CN([C@@H](C)CO)C(=O)c2c(c3ccccc3n2C)-c2ccccc2CO[C@H]1CN(C)C(=O)c1cc(Cl)cc(Cl)c1	44[25 µM]
Cn1ccc(=O)c2cc([N+](=O)[O-])ccc21	1
O=C(Nc1cccnc1)c1c(O)c2cccc3c2n(c1=O)CC3	-37
COc1ccc(Nc2nnc(SCC(=O)NC3CCCC3)s2)cc1	-15
CCCCn1c(CNC(=O)C(C)(C)C)nc2ccccc21	16
CCN(Cc1ccccc1)S(=O)(=O)c1ccc(C(=O)N(CCCN(C)C)c2nc3c(C)c(C)ccc3s2)cc1	26
CO[C@H]1CN(C)C(=O)c2ccc(NC(=O)C3CCC3)cc2OC[C@H](C)N(Cc2ccccn2)C[C@@H]1C	-3[25 µM]
CC(C)C(O)(CC#CCN1CCCC1)c1ccccc1 (centres undefined)	11
O=C(c1cccs1)N1CCN(C23CC4CC(CC(C4)C2)C3)CC1	3
O=C(Nc1ccccc1)c1ccc(-c2ccc([N+](=O)[O-])cc2)o1	-47
Cc1ccc(-c2cc(C(=O)N3CCCC(C(F)(F)F)C3)c3ccccc3n2)o1 (centres undefined)	105*
O=C(c1ccc(S(=O)(=O)NCC2CCCO2)cc1)N1CCc2ccccc21 (centres undefined)	19
C[C@@H]1CN(C)C(=O)c2cccnc2O[C@H]1CN(C)S(C)(=O)=O	35*
Cc1nc(-c2ccc(F)cc2)c(CC(=O)N(C)CC(=O)Nc2cccc(F)c2)s1	54*
COc1ccc(NC(=O)c2ccc(OCC3CCCO3)cc2)cc1OC (centres undefined)	-28
SMILES	BL2 CD40 inh
Cc1cccc[n+]1CCCCCCCCCC[n+]1ccccc1C	9
C=C(CC)C(=O)c1ccc(OCC(=O)O)c(Cl)c1Cl	41*
OC(CNc1nc(-c2cccnc2)nc2ccccc12)c1ccccc1 (centres undefined)	0
C[C@@H]1CN([C@H](C)CO)C(=O)c2c(c3ccccc3n2C)-c2ccccc2CO[C@@H]1CN(C)S(C)(=O)=O	-8
O=C(c1ccccc1)N1CCN(C(=O)N2CCOCC2)CC1	8
CCCNC(=O)Cn1c(=O)n(C)c2ccccc21	1
Cc1nc2c(F)c(F)c(C(F)(F)F)c(F)c2[nH]1	10
Cn1cnc([N+](=O)[O-])c1Oc1cccc2ccccc12	29
C[C@@H]1CN([C@H](C)CO)C(=O)c2cc(NS(=O)(=O)c3cccs3)ccc2O[C@@H](C)CCCCO[C@H]1CN(C)Cc1ccc(Cl)c(Cl)c1	56*[25 µM]
Nc1c(C(=O)N2CCOCC2)sc2nc3c(cc12)CCC3	-51
COC(C(=O)Nc1ccc(S(=O)(=O)N2CCCCC2)cc1)c1ccccc1 (centres undefined)	-2
CC1CC(C)(C)Nc2ccc(OC(=O)c3ccco3)cc21 (centres undefined)	68*
COc1ccc(Br)c(C(=O)NCCC(C)C)c1	0
COc1ccc(C(=O)ON=C2CCN(C)CC2)cc1	11
CCC(=O)Nc1ccc2c(c1)C(=O)N(C)C[C@@H](OC)[C@H](C)CN(C(=O)NC1CCCCC1)[C@H](C)CO2	1[25 µM]
Cc1noc(C)c1S(=O)(=O)N(C)C[C@@H]1OCc2ccccc2-c2c(n(C)c3ccccc23)C(=O)N([C@@H](C)CO)C[C@H]1C	46[25 µM]
N#C[C@H]1[C@H](c2ccc(C#Cc3ccc(F)cc3)cc2)[C@H](CO)N1C(=O)C1CCC1	28[25 µM]
CC(=O)N1[C@H](CO)[C@@H](c2ccccc2)[C@@H]1CN(C)C(=O)C1CCC1	0[25 µM]
Cc1cc(NC(=O)c2ccc3c(c2)OCCO3)no1	79*
COc1ccc(/C=N/NC(=O)c2sc3nc(C)cc(C)c3c2N)cc1	8
CCCC(=O)NNC(=O)CCC(=O)Nc1ccccc1Cl	9
COc1cccc(C(=O)COC(=O)CCC(=O)NC2CCCCC2)c1	14
O=C(O)Cc1csc2ccccc12	4
C[C@@H]1CN([C@H](C)CO)C(=O)c2c(c3ccccc3n2C)-c2ccccc2CO[C@H]1CN(C)S(=O)(=O)c1cccc(F)c1	2
CCCNC(=O)Nc1ccc2c(c1)C(=O)N(C)C[C@H](OC)[C@H](C)CN(C)[C@@H](C)CO2	-2[25 µM]
SMILES	BL2 CD40 inh
C[n+]1c2n(c3ccccc31)N=C(c1ccccc1)CS2	15
Cc1nn(Cc2ccccc2)c(C)c1C(=O)OCC(=O)c1cc(C)n(CC(F)(F)F)c1C	11
C[C@H]1CN([C@@H](C)CO)C(=O)c2ccccc2-c2ccccc2CO[C@@H]1CN(C)C(=O)c1cc(Cl)cc(Cl)c1	15[25 µM]
Nc1nc(=O)c2ccccc2s1	51*
COc1cccc(NC(=O)N(C)C[C@@H]2OCc3ccccc3-c3ccccc3C(=O)N([C@@H](C)CO)C[C@H]2C)c1	-20[25 µM]
O=C(c1ccccn1)N(Cc1cccs1)C1(C(=O)NC2CCCCC2)CCCCC1	18
O=C(C1CCC(C(=O)N2CCCCC2)CC1)N1CCCCC1 (centres undefined)	4
COc1ccc(C(=O)N2CCN(c3ccc(F)cc3)CC2)cc1S(=O)(=O)NC1CC1	-20
COc1ccccc1C#Cc1ccc([C@H]2[C@@H](C#N)N(C(=O)C3CCC3)[C@@H]2CO)cc1	-7[25 µM]
O=C(OCC(=O)N1CCN(c2ccccc2)CC1)c1ccccc1NCCO	35*
COC(=O)c1c(C(=O)OC)c(C)n(Cc2ccco2)c1C	11
CC(C)c1ccc(NC(=O)C2Cc3c(-c4ccccc4Oc4ccccc4)ccnc3O2)cc1 (centres undefined)	4
O=C(O)c1ccc2c3c(cccc13)C(=O)N(c1cccc3ccccc13)C2=O	1
COc1ccc(S(=O)(=O)N(C)C[C@H]2OCc3ccccc3-c3c(n(C)c4ccccc34)C(=O)N([C@H](C)CO)C[C@@H]2C)cc1	14
